# Inconclusive results are not listed. Values without a mark were called inactive. Calls follow the shape of the dose curve; as a rule, active = well fitted inhibition curve with a large enough effect; inconclusive = small, poorly fitted or top-dose-only effect; inactive = no such curve, though single readings can be large or run the other way.
# Target: Retinaldehyde dehydrogenase 3 (Homo sapiens) (UniProt P47895)
# Test: qHTS for Inhibitors of the Aldehyde Dehydrogenase Family (ALDH1A3) Primary screen (AID 2061315);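 also: plate controls were DMSO vehicle for no effect and reference inhibitor for full effect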
# Details: ALDH inhibition qHTS; series mostly up to 56 µM; activity change, negative = inhibition: at the top concentration
row,SMILES,"activity change, negative = inhibition"
1,C/C(=C\C(=O)C(C)C1CCC2C3=C(CCC21C)C1(C)CCC(=O)C(C)(C)C1(O)CC3)C(C)(C)O (configuration not stated),21.7% [at 28 µM]
2,O=C(O)CCc1cc2ccoc2cc1O[C@@H]1O[C@H](CO)[C@@H](O)[C@H](O)[C@H]1O,10.2%
3,CC1OC(OC2CCC3(C)C(CCC4(C)C3C=CC35OCC6(CCC(C)(C)CC63)CCC45C)C2(C)CO)C(OC2OC(CO)C(O)C(O)C2O)C(O)C1OC1OC(CO)C(O)C(O)C1O (configuration not stated),5.08% [at 16.9 µM]
4,CC(O)C(=O)/C=C/C=C/C(=O)OC1C=C2COC(=O)C2(O)C2(C)CCCC(C)(C)C12 (configuration not stated),-4.54% [at 28 µM]
5,C[C@]12CCC[C@](C)(C(=O)O)C1CCC13CC(CO)C(CCC12)C3 (some centres not stated),-0.339%
6,CC1=CCC(C(C)(C)O[C@@H]2O[C@H](CO[C@@H]3O[C@@H](C)[C@H](O)[C@@H](O)[C@H]3O)[C@@H](O)[C@H](O)[C@H]2O)CC1 (some centres not stated),3.62% [at 28 µM]
7,CC1(C)CC[C@]2(C(=O)O[C@@H]3O[C@H](CO)[C@@H](O)[C@H](O)[C@H]3O)CC[C@]3(C)C(=CCC4[C@@]5(C)C[C@@H](O)[C@H](O)[C@@](C)(CO)C5[C@H](O)C[C@]43C)C2C1 (some centres not stated),18.5% [at 16.9 µM]
8,CC(=O)c1ccc(O[C@@H]2O[C@H](CO[C@@H]3OC[C@@H](O)[C@H](O)[C@H]3O)[C@@H](O)[C@H](O)[C@H]2O)cc1,0.741% [at 28 µM]
9,C=C1C(=O)O[C@@H]2C[C@@]3(C)CCC[C@H](C)C3=C[C@H]12,-2.27%
10,C/C1=C\CCC2=C[C@@H](OC2=O)c2c(C)coc2C1,3.56%
11,C[C@]1(OC(=O)/C=C\c2ccc(O)cc2)C[C@@H](O)[C@]2(O)C=CO[C@@H](O[C@@H]3O[C@H](CO)[C@@H](O)[C@H](O)[C@H]3O)C12 (some centres not stated),-12.3% [at 28 µM]
12,C=C1C2CCC3C(CCC4[C@@]3(C)CCC[C@@]4(C)C(=O)O)(C2)[C@@H]1OC(=O)/C(C)=C\C (some centres not stated),0.314% [at 28 µM]
13,CC1(C)CC2C(C1)C1(C)CCC13OC3(CO)C2O (configuration not stated),7.75%
14,CC1=CC(=O)C2C(C)(C)CCC[C@]2(C)[C@H]1CO (some centres not stated),4.09%
15,CCC[C@@H]1O[C@@H]2C[C@H]3[C@@H]4CCC5=CC(=O)C=C[C@]5(C)[C@H]4[C@@H](O)C[C@]3(C)[C@]2(C(=O)CO)O1,-4.47%
16,Cn1c(=O)c2nc(/C=C/c3cccc(Cl)c3)n(C)c2n(C)c1=O,3.85% [at 114 µM]
17,C=Cc1ccc(O[C@@H]2O[C@H](CO[C@@H]3O[C@@H](C)[C@H](O)[C@@H](O)[C@H]3O)[C@@H](O)[C@H](O)[C@H]2O)cc1,0.37% [at 28 µM]
18,Cc1ncc(CCCN(C)C)cc1Nc1ncc2c(n1)-c1ccc(C(F)(F)F)cc1NC(=S)C2,59.5%
19,CC1CCCCN1S(=O)(=O)c1ccc(N2CCCC2=O)cc1 (configuration not stated),-8.4%
20,O=C(O[C@@H]1O[C@H](CO)[C@@H](O)[C@H](O)[C@H]1O)c1c(O)cc(O)cc1/C=C/c1ccccc1,-0.221% [at 28 µM]
21,C=C1CO[C@@]2(O[C@H]3CC4C5CC=C6C[C@@H](O)C[C@@H](O[C@@H]7OC[C@H](O)[C@H](O[C@@H]8OC[C@@H](O)[C@H](O)[C@H]8O)[C@H]7O[C@@H]7O[C@@H](C)[C@H](OC(C)=O)[C@@H](OC(C)=O)[C@H]7OC(C)=O)[C@]6(C)C5CC[C@]4(C)[C@@H]3[C@@H]2C)[C@@H](O)[C@H]1OC1OC(C)C(O)C(O)C1O (some centres not stated),-6.16% [at 11.2 µM]
22,O=C(O)c1ccc(NC(=O)[C@H](CC2CCCC2)n2cnc(C(F)(F)F)c2)nc1,6.2%
23,COc1ccc(/C=C/C(=O)O[C@@H]2[C@@H](O[C@@H]3O[C@H](CO)[C@@H](O)[C@H](O)[C@H]3O)[C@@H](O)[C@H](O[C@H]3C4C=CO[C@@H](O[C@@H]5O[C@H](CO)[C@@H](O)[C@H](O)[C@H]5O)C4[C@@]4(CO)O[C@@H]34)O[C@H]2C)cc1 (some centres not stated),-7.15% [at 16.9 µM]
24,Cn1nnc(-c2ccc(-c3ccc(N4C[C@H](CO)OC4=O)cc3F)cn2)n1,-10.5%
25,C[C@H](NC(=O)C(C)(C)Oc1ccc(C(F)(F)F)cn1)[C@@H](Cc1ccc(Cl)cc1)c1cccc(C#N)c1,17%
26,CC1(C(=O)O)CCCC2(C)C3=CCC4CC3(CCC12)CC4CO (configuration not stated),4.39%
27,C/C=C(/C)C(=O)O[C@H]1[C@H](OC(=O)/C(C)=C\C)[C@@]23C(CC1(C)C)[C@]1(CCC4[C@@]5(C)CC[C@H](O[C@@H]6O[C@H](C(=O)O)[C@@H](O)[C@H](O[C@@H]7O[C@H](CO)[C@H](O)[C@H](O)[C@H]7O[C@@H]7O[C@@H](C)[C@H](O)[C@@H](O)[C@H]7O[C@@H]7OC[C@@H](O)[C@H](O)[C@H]7O)[C@H]6O[C@@H]6O[C@H](CO)[C@H](O)[C@H](O)[C@H]6O)C(C)(C)C5CC[C@@]4(C)[C@]1(C)C[C@H]2O)O[C@H]3O (some centres not stated),-5.71% [at 11.2 µM]
